Assay outcomes as filed in PubChem BioAssay.
Bead autofluor: flagged as autofluorescent in microsphere protease counterscreen | compound autofluorescence counterscreen, microsphere flow cytometry; active compounds read high | fluorescence intensity (concentration not given with the values) | hit rate 3.1% among 360,000 | AID 624483; in the data active means fluorescence intensity above about 16000; inconclusive means no clear call, values can overlap the other calls
3CLpro inhibitor: SARS-CoV 3CLpro protease inhibition. inhibition, % at 6 µM. hit rate 0.14% among 290,000. recombinant SARS-CoV 3CLpro, quenched FRET peptide cleavage; in the data active means inhibition above about 12%
BoNT-A LC inh2: blocks Botulinum neurotoxin A light chain protease | multiplex microsphere protease substrate cleavage, flow cytometry | hit rate 0.17% among 360,000 | inhibition, % at 10 µM
BJeLR lethal: BJeLR cell viability loss; BJeLR (HRASV12) viability, CellTiter-Glo ATP luminescence, 48 h; inhibition, % (concentration not given with the values); hit rate 0.17% among 300,000; in the data active means inhibition above about 50%; inconclusive means no clear call, values can overlap the other calls
Anthrax LF prot: inhibitors of Bacillus anthracis lethal factor protease; AID 588501; hit rate 0.12% among 360,000; inhibition, % at 10 µM; multiplex microsphere protease cleavage assay, LF
Target sequence (P15917 whole entry, looked up): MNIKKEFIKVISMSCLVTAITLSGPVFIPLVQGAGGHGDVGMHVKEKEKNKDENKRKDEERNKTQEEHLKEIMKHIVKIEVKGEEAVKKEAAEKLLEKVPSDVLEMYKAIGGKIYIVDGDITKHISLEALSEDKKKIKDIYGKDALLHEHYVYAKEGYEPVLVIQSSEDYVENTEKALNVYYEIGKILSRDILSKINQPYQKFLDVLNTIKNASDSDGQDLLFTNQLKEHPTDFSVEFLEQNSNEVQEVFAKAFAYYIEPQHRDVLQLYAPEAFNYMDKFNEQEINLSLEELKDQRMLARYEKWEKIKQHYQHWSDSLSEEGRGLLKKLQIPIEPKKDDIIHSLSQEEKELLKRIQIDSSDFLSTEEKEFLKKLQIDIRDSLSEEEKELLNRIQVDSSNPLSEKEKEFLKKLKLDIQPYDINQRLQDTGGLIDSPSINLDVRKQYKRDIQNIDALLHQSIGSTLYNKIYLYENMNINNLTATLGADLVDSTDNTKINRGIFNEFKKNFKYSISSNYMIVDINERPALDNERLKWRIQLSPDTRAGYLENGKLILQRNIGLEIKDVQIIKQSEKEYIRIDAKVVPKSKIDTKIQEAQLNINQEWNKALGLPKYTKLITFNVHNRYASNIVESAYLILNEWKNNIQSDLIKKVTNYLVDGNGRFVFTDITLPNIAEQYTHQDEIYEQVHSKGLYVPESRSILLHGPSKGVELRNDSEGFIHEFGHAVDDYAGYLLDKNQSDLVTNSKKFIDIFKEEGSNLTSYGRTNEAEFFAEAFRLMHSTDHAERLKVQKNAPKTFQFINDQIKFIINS
BoNT-F LC inh: blocks Botulinum neurotoxin F light chain protease | Multiplex microsphere protease cleavage assay, flow cytometry | inhibition, % at 10 µM | hit rate 0.22% among 360,000; in the data active means inhibition above about 35%, passing the limit was not always enough; inconclusive means no clear call, values can overlap the other calls
BoNTA LC inh 1: inhibitors of Botulinum neurotoxin A light chain protease; shares compounds with BoNT-F LC inh; multiplex microsphere protease assay, flow cytometry; inhibition, % at 10 µM; hit rate 3% among 720; AID 602139; in the data active means inhibition above about 32%
BoNT-F LC CP1: inhibitors of Botulinum neurotoxin F light chain protease. multiplex microsphere protease cleavage assay, flow cytometry. shares compounds with BoNT-F LC inh. AID 602140. 720 tested, under 10 active. inhibition, % at 10 µM; call rule not given here
Anthrax LF CP1: inhibitors of Bacillus anthracis lethal factor protease; shares compounds with BoNT-F LC inh; multiplex microsphere protease cleavage assay, LF; inhibition, % at 10 µM; 720 tested, under 10 active; AID 602142; call rule not given here
Of the large screens only hits and unclear results are named; the others gave an inactive call (follow-up assays come after a bar, where shown). Rows were chosen to be rich in hits. Some 3.6% of all compounds tested hit in one or more screens of this group. Unless noted, no stated cut-off is given here; in the data, active means inhibition above about 30%; inconclusive means no clear call, values can overlap the other calls; inactive means below that.

COC(=O)c1c[nH]c2c1-c1cc(C(=O)OCc3ccccc3)n(S(=O)(=O)c3ccc(C)cc3)c1C(=O)C2=O	none (no result: 3CLpro inhibitor, BJeLR lethal)
COc1cccc(-n2cc(C(=O)NC(C)C)c3ccccc3c2=O)c1	BoNT-F LC inh inconclusive
O=C1c2ccccc2C(=O)N1CCn1ccnc1	BoNT-F LC inh 41 | BoNTA LC inh 1 inactive | BoNT-F LC CP1 inactive | Anthrax LF CP1 inactive
COc1ccc(CNC(=O)CCCC(=O)n2nc(C)c3ccccc32)cc1	none
COc1ccc(-n2nc(C(=O)NCC(=O)Nc3cccc(Cl)c3)c3ccccc3c2=O)cc1OC	BoNT-F LC inh 51 | BoNTA LC inh 1 inactive | BoNT-F LC CP1 inactive | Anthrax LF CP1 inactive
CCOc1ccc2nc3cc(NCc4ccc(OC)cc4)ccc3c(N)c2c1	BoNT-A LC inh2 70 | BoNTA LC inh 1 33 | BoNT-F LC CP1 inactive | Anthrax LF CP1 inactive
CCn1cc(CNC(=O)c2c(-c3c(Cl)cccc3Cl)noc2C)c(C)n1	BoNT-F LC inh 35 | BoNTA LC inh 1 inactive | BoNT-F LC CP1 inactive | Anthrax LF CP1 inactive
CC(Oc1ccc(Br)cc1)c1nc2c3ccccc3nc(=S)n2[nH]1 (stereo not given)	BoNT-F LC inh 36 | BoNTA LC inh 1 inactive | BoNT-F LC CP1 inactive | Anthrax LF CP1 inactive
CC1Oc2ccccc2N(CC(=O)NC2CCCC2)C1=O (stereo not given)	BoNT-F LC inh 35 | BoNTA LC inh 1 inactive | BoNT-F LC CP1 inactive | Anthrax LF CP1 inactive
CCCCc1nc2ccccc2c(=O)n1-c1ccccc1O	none
CCN(CC)C(=O)c1sc2nc(-c3cccs3)cc(-c3ccc(Cl)cc3)c2c1N	BoNT-A LC inh2 53, Anthrax LF prot 39 | BoNTA LC inh 1 inactive | BoNT-F LC CP1 inactive | Anthrax LF CP1 inactive
CCOc1cc(CNCC(O)c2ccccc2)cc(Cl)c1OC (stereo not given)	BoNT-F LC inh 41 | BoNTA LC inh 1 inactive | BoNT-F LC CP1 inactive | Anthrax LF CP1 inactive
Cc1ccc(N2CCN(S(=O)(=O)N(C)C)CC2)cc1C	none
Cc1ccc(-c2nnc(-c3cccnc3)o2)cc1	BoNT-F LC inh 56 | BoNTA LC inh 1 inactive | BoNT-F LC CP1 inactive | Anthrax LF CP1 inactive
COc1ccccc1CN1CCNC(=O)C1CC(=O)NCc1c(C)n[nH]c1C (stereo not given)	BoNT-F LC inh 41 | BoNTA LC inh 1 inactive | BoNT-F LC CP1 inactive | Anthrax LF CP1 inactive
O=C1C2C3C=CC(CC3)C2C(=O)N1c1ccc(Cl)cc1Cl (stereo not given)	BoNT-F LC inh 60 | BoNTA LC inh 1 inactive | BoNT-F LC CP1 inactive | Anthrax LF CP1 inactive
CCNC(=O)CC1C(=O)N(c2ccc(C)cc2)C(=O)N1CCOC (stereo not given)	BoNT-F LC inh 36 | BoNTA LC inh 1 inactive | BoNT-F LC CP1 inactive | Anthrax LF CP1 inactive
O=C(NCc1ccc(F)cc1)c1noc2c1CCCCC2	none
CN(C)S(=O)(=O)N1CCc2ccc(NC(=O)c3ccc(C(F)(F)F)cc3)cc2C1	BoNT-F LC inh inconclusive
O=C(NCc1cccnc1)c1ccc(NC(=O)c2ccco2)cc1	none
CC(C)(C)n1nnnc1C(c1cc2cc3c(cc2[nH]c1=O)OCO3)N1CCN(c2ccccc2)CC1 (stereo not given)	none
Cc1ccc(NC(=O)C2CCCN2C(=O)NC2CCCCC2)cc1C (stereo not given)	none (no result: BJeLR lethal)
CC[C@]12c3[nH]c4cc(CCC(=O)N(C)C)ccc4c3CCN1C(=O)[C@@H](CC(=O)NCc1ccco1)C[C@@H]2C(=O)N1CCN(C(=O)C2CC2)CC1	none (no result: 3CLpro inhibitor, BJeLR lethal)
COc1ccc(N(CC(=O)NCCC2=CCCCC2)S(=O)(=O)c2ccccc2)cc1OC	none
FC(F)(F)c1cc(Oc2ccccc2)ncc1-c1nnc(-c2ccccc2Cl)o1	BoNT-F LC inh inconclusive
CC(=O)Nc1ccc(NC(=O)CSc2nnc(N)n2-c2ccccc2)cc1	BoNT-F LC inh 39 (no result: 3CLpro inhibitor, BJeLR lethal) | BoNTA LC inh 1 inactive | BoNT-F LC CP1 inactive | Anthrax LF CP1 inactive
COc1ccc(OC)c(CN2CCN(C(=O)CCNC(=O)c3ccc(Br)cc3)CC2)c1	Bead autofluor inconclusive, BoNT-A LC inh2 34 (no result: 3CLpro inhibitor) | BoNTA LC inh 1 inactive | BoNT-F LC CP1 inactive | Anthrax LF CP1 inactive
CCCCOc1ccc(C2/C(=C(/O)c3ccc4c(c3)CC(C)O4)C(=O)C(=O)N2CCCN2CCOCC2)cc1OC (stereo not given)	none (no result: Bead autofluor, BoNT-A LC inh2, Anthrax LF prot, BoNT-F LC inh)
COc1ccccc1NC(=O)c1sc2nc(Cc3ccccc3)cc(C(F)(F)F)c2c1N	BoNT-A LC inh2 30 | BoNTA LC inh 1 inactive | BoNT-F LC CP1 inactive | Anthrax LF CP1 inactive
COC(=O)C1=C(N)Oc2cc(C)n(CCN3CCOCC3)c(=O)c2C1c1cccnc1 (stereo not given)	none
CC(C)(C)C(=O)c1sc2nc(-c3cccs3)cc(C(F)(F)F)c2c1N	BoNT-A LC inh2 34, Anthrax LF prot 34 | BoNTA LC inh 1 inactive | BoNT-F LC CP1 inactive | Anthrax LF CP1 inactive
CCSc1nnc(-c2sc3nnc(-c4ccccc4)c(-c4ccccc4)c3c2N)o1	BoNT-A LC inh2 80, Anthrax LF prot 56, BoNT-F LC inh 52 | BoNTA LC inh 1 86 | BoNT-F LC CP1 inactive | Anthrax LF CP1 40
CC(=O)c1cccc(-c2ccnc3c2CC(C(=O)Nc2ccccc2)O3)c1 (stereo not given)	none (no result: 3CLpro inhibitor, BJeLR lethal)
O=C1NC(=O)[C@]2(Cc3ccccc3N3CCN(c4ccccc4)CC32)C(=O)N1Cc1ccccc1 (stereo not given in full)	none
Cc1cccc(C(C)C)c1NC(=O)C1CN(S(=O)(=O)c2ccccc2)CCN1S(=O)(=O)c1ccccc1 (stereo not given)	BoNT-A LC inh2 38, Anthrax LF prot 37 | BoNTA LC inh 1 inactive | BoNT-F LC CP1 inactive | Anthrax LF CP1 inactive
O=C(Nc1cccc(O)c1)c1c(O)c2ccccc2[nH]c1=O	BoNT-F LC inh 36 | BoNTA LC inh 1 inactive | BoNT-F LC CP1 inactive | Anthrax LF CP1 inactive
Cc1nn(-c2ccccc2)c(C)c1CNC(=O)c1ccc(S(=O)(=O)NCc2ccco2)cc1	none (no result: 3CLpro inhibitor, BJeLR lethal)
CCc1cc(C(=O)NNC(=S)Nc2ccccc2C)cs1	none
Cc1[nH]c(=O)[nH]c(=O)c1S(=O)(=O)Nc1ccc(F)c(Cl)c1	Anthrax LF prot 33 | BoNTA LC inh 1 inactive | BoNT-F LC CP1 inactive | Anthrax LF CP1 inactive
O=C(c1ccc(Cl)cc1Cl)c1ncc(C(F)(F)F)cc1Cl	none
Nc1c(C(=O)Nc2nccs2)sc2nc(-c3cccs3)cc(C(F)(F)F)c12	BoNT-F LC inh 82 | BoNTA LC inh 1 inactive | BoNT-F LC CP1 inactive | Anthrax LF CP1 inactive
NC(=O)C1(N2CCCCC2)CCN(C(=S)NCCc2ccccc2)CC1	none
Cc1c(NC(=O)c2ccccc2N(C)S(=O)(=O)c2ccccc2)c(=O)n(-c2ccccc2)n1C	BoNT-A LC inh2 44, BoNT-F LC inh 48 | BoNTA LC inh 1 inactive | BoNT-F LC CP1 inactive | Anthrax LF CP1 inactive
COc1cc(NC(=O)Cn2c(C)cc3ccccc3c2=O)cc(OC)c1OC	none
CC(CNC(=O)Cn1cnc2c(NCc3ccccc3)ncnc21)c1ccccc1 (stereo not given)	none (no result: 3CLpro inhibitor, BJeLR lethal)
Cc1ccc(CSC2=Nc3ccccc3C3=NC(=O)CN23)cc1	BoNT-F LC inh 36 | BoNTA LC inh 1 inactive | BoNT-F LC CP1 inactive | Anthrax LF CP1 inactive
CC(=O)c1cc(F)ccc1OCC(=O)N1CCN(c2ccc(F)cc2)CC1	none
